# From PubChem BioAssay
# Activity calls are given as the source filed them.
# System: not listed separately
# Test: blood-stage malaria parasite viability loss – strain 3D7, DAPI fluorescence, 100 nL, primary screen (AID 1184);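 note: parasites grown inside human red blood cells in medium with human serum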
# Conditions: P. falciparum 3D7 growth, 3 d, higher = more signal
row,SMILES,z-score
1,CN(C)CCCNC(=O)[C@@H]1c2ccccc2C(=O)N(Cc2cc(F)cc(C(F)(F)F)c2)[C@H]1c1ccc(CO)cc1,-0.1
2,CCCNC(=O)[C@@H]1c2ccccc2C(=O)N(c2ccc(C)cn2)[C@H]1c1ccc(CO)cc1,0.167
3,CN1C(=O)C2C=CC(C(O)c3ccc(I)cc3)N(NC(=O)OC(C)(C)C)C2C1=O (stereo not given),-0.711
4,COC(=O)c1c(CC[C@@H](CO)NC(=O)N[C@H](Cc2ccccc2)Cn2cc(-c3ccccc3N)nn2)oc(C(C)=O)c1C(=O)OC,-1.29
5,CCCC=C(CCC)[C@@H](NC(=O)c1ccc(-c2ccccc2)cc1)c1ccc(C(=O)OC)cc1,0.208
6,COCC(=C=CC[C@@H](O)c1ccccc1OCCO)CCO,-0.721
7,CC1CC/C=C\[C@H]2OC34C=CCN(C(C)C)C(=O)[C@H]3N(CCCO)C(=O)[C@@H]4C2C(=O)O1 (stereo not given in full),-0.0943
8,Cn1cccc1C(O)C1C=CC2C(=O)NC(=O)C2N1Nc1ccccn1 (stereo not given),-0.119
9,CCCC[C@H]1OB(O)C[C@H]2C1=C(C)C[C@H]1C(=O)N(C)C(=O)[C@H]12,2.46
10,Cc1ccc(S[C@]2(C(=O)NCC(F)(F)F)CC(=O)N(Cc3ccccc3Cl)[C@@H]2c2ccc(CO)cc2I)cc1,0.115
11,CC(C)NC(=O)[C@@H]1c2ccccc2C(=O)N(CC23CC4CC(CC(C4)C2)C3)[C@H]1c1ccc(CO)cc1,-1.84
12,CCc1cccc(NC(=O)O[C@H]2[C@H](OC(=O)Nc3ccc4c(c3)OCO4)[C@@H](OC(=O)Nc3ccc4c(c3)OCO4)[C@@H](OC)O[C@@H]2CO)c1,-2.23
13,CC(C)OC(=O)C=C1C[C@@H](c2ccc(C#N)cc2)O[C@@H](c2ccc(C#N)cc2)O1,-0.868
14,COC(=O)C1=CCC(c2cccc(Cl)c2)O1 (stereo not given),-0.539
15,CCCC[C@@H](O)C1=C(C)C[C@H]2C(=O)N(Cc3ccccc3)C(=O)[C@H]2[C@H]1CO,-0.224

# Biological target: Homeobox protein Hox-A13 (Mus musculus) (UniProt Q62424)
# Sequence (Q62424 whole entry, looked up): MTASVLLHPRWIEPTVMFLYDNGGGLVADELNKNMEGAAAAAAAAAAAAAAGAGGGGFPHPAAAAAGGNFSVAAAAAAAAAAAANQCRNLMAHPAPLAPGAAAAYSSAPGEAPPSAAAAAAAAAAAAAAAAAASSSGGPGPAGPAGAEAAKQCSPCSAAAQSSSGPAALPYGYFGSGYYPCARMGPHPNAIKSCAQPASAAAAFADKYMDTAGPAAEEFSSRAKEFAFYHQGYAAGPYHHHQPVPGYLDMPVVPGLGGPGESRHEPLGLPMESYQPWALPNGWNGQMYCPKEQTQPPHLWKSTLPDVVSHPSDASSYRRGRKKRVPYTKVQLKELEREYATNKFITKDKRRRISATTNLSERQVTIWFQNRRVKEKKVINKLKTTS
# Test: disruptors of Hoxa13 oligonucleotide interaction – biochemical, fluorescence polarization, labeled oligonucleotide, primary screen (AID 1185)
# Conditions: Hoxa13:DNA binding, 15 min, higher = more signal, called active from +8 up or from −8 down
row,SMILES,z-score
1,CC(C)c1ccc(NN2C(C(O)c3ccc4c(c3)OCO4)C=CC3C(=O)N(c4ccccc4)C(=O)C32)cc1 (stereo not given),-1.45 (inactive)
2,CN1C(=O)[C@@]2(CCC(=O)OC(C)(C)C)N=C(c3ccc(OCCCO)cc3)O[C@H]2c2ccccc21,-4.88 (inactive)
3,COC(=O)[C@@]1(Cc2ccc(F)cc2)[C@@H]2C(=CC(=O)[C@H]2CC(=O)C(=O)N(C)C)CN1C(=O)c1ccccc1,-2.5 (inactive)
4,O=C(CS)NCCCCCNC(=O)[C@H]1C[C@H]2C(=O)N3CCC[C@H]3C(=O)N2[C@H]1c1cccc(OCCO)c1,-3.04 (inactive)
5,C=CCOC(=O)[C@H]1[C@@H]2C(=O)O[C@@H](c3ccccc3)[C@@H](c3ccccc3)N2[C@@H](c2ccc(OCCOC(=O)[C@H]3C[C@H]4C(=O)N[C@@H](Cc5ccccc5)C(=O)N4[C@H]3c3ccc(O)cc3)cc2)[C@]12C(=O)Nc1ccccc12,1.08 (inactive)
6,COc1ccc([Si](C)(C)[C@@H]2[C@@H](CCO)O[C@]3(C(=O)N(Cc4ccc(NC(C)=O)cc4)c4ccccc43)[C@H]2C)cc1,-5.34 (inactive)
7,CCCCCN1CC=CC23O[C@@H]4C=CCOC(=O)[C@@H]4[C@H]2C(=O)N(CCCCCCO)[C@@H]3C1=O (stereo not given in full),-4.08 (inactive)
8,COC(=O)C1(C)C=C2C(=C(c3ccccc3)C(=O)C2C)CN1 (stereo not given),-7.29 (inactive)
9,CC(C)N1CC=CC23O[C@@H]4C=CCCOC(=O)C4[C@H]2C(=O)N(CCCCCCO)[C@@H]3C1=O (stereo not given in full),-2.29 (inactive)
10,COc1ccc([Si](C)(C)[C@H]2[C@H](CCO)O[C@@]3(C(=O)N(Cc4cccc(NC(=O)[C@H](C)O)c4)c4ccccc43)[C@@H]2C)cc1,-6.16 (inactive)
11,COc1ccc(CCNC(=O)[C@@H]2c3ccccc3C(=O)N(c3ccc(C)cn3)[C@H]2c2ccc(CO)cc2)cc1,-1.78 (inactive)
12,C=CCNC(=O)[C@H]1[C@@H]2C(=O)O[C@@H](c3ccccc3)[C@@H](c3ccccc3)N2[C@@H](c2ccc(O)cc2)[C@]12C(=O)N(C(=O)OCCOC)c1ccc(C#CC3=CCCCC3)cc12,-0.216 (inactive)
13,[N-]=[N+]=NCc1ccccc1[C@@H]1OC(c2ccc(OCCCO)cc2)=N[C@]1(Cc1ccccc1)C(=O)N1CCOCC1,-4.99 (inactive)
14,CC(C)C[C@@H]1NC(=O)[C@H]2C[C@@H](C(=O)NCCCCCCN(C)C)[C@@H](c3cccc(OCCO)c3)N2C1=O,-4 (inactive)
15,C=C(/C(=C/C[C@@H](OC(=O)c1ccncc1)c1ccc(OCCO)cc1)c1cnc2ccccc2c1)C(C)C,-5.46 (inactive)
